SMILES strings stand for the structures. The source made the active and inactive calls. Rule for the calls: active = hit-call score of the fitted dose curve at least 0.9, where 1 is the maximum; inactive = score below 0.9.

This test in a line: ATG_GLI_CIS: Attagene CIS-FACTORIAL HepG2 Assay for human Zinc Finger Protein GLI1 (AID 2282945). Particulars: HepG2, Attagene cis-factorial reporter mRNA, GLI element; actives raise or lower the signal. The protocol:
ATG_CIS is a cell-based, multiplexed-readout assay that uses HepG2, a human liver cell line, with measurements taken at 24 hours after chemical dosing in a 24-well plate.ATG_GLI_CIS is one of 52 assay component(s) measured or calculated from the ATG_CIS assay. It is designed to make measurements of mRNA induction, a form of inducible reporter, as detected with fluorescence intensity signals by Reverse transcription polymerase chain reaction (RT-PCR) and Capillary electrophoresis technology.Data from the assay component ATG_GLI_CIS was analyzed into 1 assay endpoint. This assay endpoint, ATG_GLI_CIS, was analyzed with bidirectional fitting relative to DMSO as the negative control and baseline of activity. Using a type of inducible reporter, measures of mRNA for gain or loss-of-signal activity can be used to understand the reporter gene at the transcription factor-level as they relate to the gene GLI1. Furthermore, this assay endpoint can be referred to as a primary readout, because this assay has produced multiple assay endpoints where this one serves a reporter gene function. To generalize the intended target to other relatable targets, this assay endpoint is annotated to the dna binding intended target family, where the subfamily is zinc finger.
Human liver HepG2 cells are transiently transfected with multiple reporter transcription units (MRTUs) in 6-well plates using FuGene 6 reagent (Roche; 3 ml FuGene/1 mg DNA). The MRTU constructs are regulated by a cis-regulating element (promoter). […] A major difference between the CIS and TRANS system is that in CIS activities of endogenous TFs are measured, whereas the TRANS assay evaluates changes in activities of exogenous, chimeric NR-Gal4 proteins. […] At the end of 24 hour incubation, total RNA was isolated using TriZol reagent (Invitrogen). The isolated RNA is then reverse-transcribed using oligo(dT) primer and Mo-MLV reverse transcriptase (Invitrogen) with DNAse I (Ambion) treatment for 30 min. The one-tenth of the produced cDNA was amplified by PCR using Taq DNA polymerase (Invitrogen) and two reporter sequence-specific primers. The PCR products were fluorescently labeled by primer extension with 6-arboxyfluorescein (6-FAM) 5'-labeled reporter sequence-specific primer (2 min at 95 C, 20 s at 68 C and 10 min at 72 C) and these products were digested with 5U of HpaI (New England Biolabs) for 2h at 37 C. The fragments were purified using Qiaquick PCR columns (Qiagen), analyzed on an ABI 3130xL genetic analyzer (Applied Biosystems) with peak positions identified by using a set of X-rhodamine (ROX)-labeled MapMarker1000 molecular weight standards (BioVentures). The raw capillary electrophoresis data was processed using Attagraph software (Attagene).
As for `Cc1nc(-c2ccc3c(c2)CCN(CCC2CCC(NC(=O)/C=C/c4ccc(F)cc4)CC2)CC3)no1` (stereo not given), the call was inactive. Regarding `CCCCc1ccc2c(n1)[C@@H](c1ccc(OC)cc1C[C@H](C)C(=O)O)[C@H](C(=O)O)[C@H]2c1ccc2c(c1)OCO2`, the compound was called inactive. As to `Cc1ccc2ncccc2c1`, the call was inactive. As to `CC1(C)NC(=O)NC1=O`, the outcome was inactive. For the compound `Oc1ccc2c(c1)OC[C@@H](N1CCC(O)(c3ccc(F)cc3)CC1)[C@H]2O`, the compound was called inactive. In the case of `CC(C)(C)c1cc(O)c(C(C)(C)C)cc1O`, the AC50 was 114 µM (active).

On to `COc1ccc2c(c1)c(CC(=O)O)c(C)n2C(=O)c1ccc(Cl)cc1`, for which the compound was called inactive.

Regarding `c1cc(-c2ccncc2)ccn1`, the compound was called inactive. Regarding `Cc1ccc(C(C)C)c(O)c1`, the result was inactive. On to `Cc1oc(-c2ccccc2)nc1CCOc1cccc2c1ccn2CCC(=O)O`, for which the result was inactive. Consider `CCNc1cccc(C)c1`, for which the compound was called inactive. In the case of `COCCOC[C@H](CC1(C(=O)NC2CCC(C(=O)O)CC2)CCCC1)C(=O)Oc1ccc2c(c1)CCC2` (stereo not given in full), the call was inactive. Regarding `Cc1ccc(N(C)C)cc1`, the compound was called inactive. As for `Cc1nc(C)nc(N2C[C@@H](C)N(c3ccnc([C@@H](C)O)n3)[C@@H](C)C2)n1`, the result was inactive. Consider `CC(=O)OC/C=C(\C)CCC=C(C)C`, for which the call was inactive.

As for `Cc1cc(=O)[nH]c(=S)[nH]1`, the compound was called inactive.

On to `Nc1ccccc1N`, for which the compound was called inactive. Still for that read-out and setting: to `CCc1c(C(=O)NN2CCCCC2)nn(-c2ccc(Cl)cc2Cl)c1-c1ccc(Br)cc1` belongs “inactive”. As to `Cc1cccc(Nc2cc(Cl)nc(SCC(=O)O)n2)c1C`, the call was inactive. In the case of `CCOc1ccc2c(c1)C(C)=CC(C)(C)N2`, the compound was classed as inactive. Take `Nc1ccc2c(c1)C(=O)c1ccccc1C2=O`: the result was inactive. Same read-out and setting: to `CCCCCCCCCCO` belongs “inactive”; to `CCCCCC(=O)O`, “inactive”. Turning to `CNC(=O)[C@H]1O[C@@H](n2cnc3c(NCc4cc(Cl)ccc4OCc4cc(C)no4)ncnc32)[C@H](O)[C@@H]1N`, the call was inactive. For the compound `CC1(C)CC(N=C=O)CC(C)(CN=C=O)C1` (stereo not given), the call was inactive. For `COCCOCCOC`, the result was inactive.

With `CCOC(=O)C(C)(C)Oc1ccc(Cl)cc1`, the result was inactive. Turning to `CCCCCCC(=O)OCC`, the result was inactive. Turning to `CCCCOC(=O)CCCCCCCCC(=O)OCCCC`, the outcome was inactive. As to `NCC1(Cc2noc(=O)[nH]2)CCCCC1`, the call was inactive. For `C[Si]1(C)O[Si](C)(C)O[Si](C)(C)O[Si](C)(C)O1`, the compound was classed as inactive.

In the case of `COc1ccc(C)cc1N`, the result was inactive. `NS(=O)(=O)c1cc2c(cc1Cl)NCNS2(=O)=O`: the outcome was inactive. Same read-out and setting: to `CCCCCCCCCCCCCO` belongs “inactive”; to `C[C@]12C=CC(=O)C=C1CC[C@@H]1[C@@H]2C(=O)C[C@@]2(C)[C@H]1CC[C@]2(O)C(=O)CO`, “inactive”; to `CC(=O)C(C)=CC1C(C)=CCCC1(C)C` (stereo not given), “inactive”.

Regarding `O=[N+]([O-])C(CO)(CO)CO`, the outcome was inactive.

In the case of `CCCCCCCC=O`, the compound was classed as inactive.

With `CCCCCCOCCO`, the result was inactive.

Turning to `CCCCCCCCCCCC(=O)OC`, the call was inactive.

(Values after PubChem BioAssay (EPA / NIEHS).)
